Measured values: PubChem BioAssay AID1845224 (National Center for Advancing Translational Sciences (NCATS), 2023)
Results filed as inconclusive are left out. Unmarked numbers belong to inactive results. Active and inactive are the calls of the source. The call rests on the fitted dose curve; in most records, active means well fitted curve in the direction sought with a large enough effect; inconclusive means small, poorly fitted or top-dose-only effect, or another doubt; inactive means no such curve, though single readings can be large or run the other way.

tested on: NanoLuc luciferase (engineered Oplophorus gracilirostris luciferase); assay: Confirmatory Nanoluciferase (NLuc) qHTS assay for identification of artifact compounds.; conditions: secreted NLuc in S16 cell medium, luminescence, 5 min; series mostly up to 39 µM; activity change, negative = inhibition: at the top concentration
From the text: PI: Alexander Tropsha Ph.D. UNC Eshelman School of Pharmacy University of North Carolina, Chapel Hill, North Carolina Hits from high-throughput screening (HTS) of chemical libraries are often false positives due to their interference with the assay detection technology. In response to this problem, we generated the largest publicly available library of chemical liabilities and developed a free webtool to predict HTS artifacts, both of which are described herein. More specifically, we generated, curated, and integrated HTS datasets for thiol reactivity, redox activity, and luciferase (firefly and nano) activity. Using these curated datasets, we developed and validated several Quantitative Structure-Interference Relationship (QSIR) models to predict nuisance behavior. […] These models were employed for virtual profiling of the National Center for Advancing Translational Science's (NCATS) in-house library, and 256 compounds for each assay were selected for the experimental validation of nuisance behavior. The BA for these external predictions ranged from 58 to 78% for compounds within the applicability domains of the models. […] The models developed in this study, along with aggregation models previously developed by our group (SCAM Detective) were implemented in "Liability Predictor," an online tool which may be used as part of chemical library design or for triaging HTS hits. Both the models and the curated datasets are publicly available at https://liability.mml.unc.edu/.
PROTOCOL TABLE SEQUENCE No. (e.g., 1, 2, 3, etc.); PARAMETER (e.g., Cells, Incubation, Reagent, etc.); VALUE; DESCRIPTION. 1; Reagent; 2 uL; Nanoluciferase media. 2; Compounds and control; 16 nL; Kalypsis pin tool (Wako USA) equipped with a 1536-well pin head. 3; Incubation; 15 min. 4; Reagent; 2 uL; Luciferase enzyme. 5; Incubation; 5 min. 6; Detection; Luminescence, ViewLux microplate reader. NOTES (numbers refer to Sequence numbers above) 1. Medium was collected from the culture flasks of NLuc-expressing S16 cells (80% confluent) prior to cell plating, filtered through a 0.22um filter, and frozen at -20C prior to use. Media was diluted (1:55) and 2 uL was dispensed into all wells of a 1536-well assay plate (solid-bottom white plate; Greiner Bio One, Monroe, NC). 2. A Wako Pin-tool (Wako Automation, Richmond, VA) was used to transfer 16 nL of compounds (consisting of 7-plates in qHTS format, final concentration range 18.3 nM to 114 uM) or control Cilnidipine (final concentration range 623 nM to 80 uM). 3. 15 min. incubation at room temperature protected from light. 4. 2 uL of NLuc substrate (1:100 in Nano-Glo luciferase buffer; Nano-Glo luminescence assay, Promega, Madison, WI) was dispensed for a final assay volume of 4 uL. 5. Plates were centrifuged (121xg, 15 seconds) and incubated for 5 minutes. 6. Samples were read for luminescence on a ViewLux CCD imager (PerkinElmer). Data were normalized to no-enzyme (0% activity) and no-inhibitor (DMSO; 100%) controls and the resulting percent inhibition data were fitted to a 4-parameter Hill equation using NCATS in-house software.
Potency means the concentration at half of the fitted maximal effect.

SMILES	activity change, negative = inhibition	Potency
O=P1(N(CCCl)CCCl)NC(OO)CCO1 (centres undefined)	-7.69%	–
CC(C)(O)[C@@H]1[C@H]2OC(=O)[C@@H]1[C@]1(O)C[C@H]3O[C@]34C(=O)O[C@H]2[C@]14C	4.49%	–
CC1=C[C@H]2[C@]3(O)C(C=C(CO)C[C@]2(O)C1=O)[C@@H]1C(C)(C)[C@]1(O)[C@H](O)[C@H]3C (some centres undefined)	2.09%	–
C[C@H]1CC[C@@H]2[C@@H](C)[C@H]3C(CC4C5CC=C6CC(O[C@@H]7O[C@H](CO)C(O[C@@H]8O[C@@H](C)[C@H](O)[C@@H](O)[C@H]8O)[C@H](O)[C@H]7O[C@@H]7O[C@@H](C)[C@H](O)[C@@H](O)[C@H]7O)CC[C@]6(C)C5CC[C@@]43C)N2C1 (some centres undefined)	-3.93%	–
CC(=O)O[C@H]1[C@H]2[C@@H](OC(=O)Cc3ccccc3)[C@@H](C)C[C@]2(OC(C)=O)C(=O)/C(C)=C/[C@@H]2[C@H](CC[C@@]13CO3)C2(C)C	-1.77%	–
COc1cccc2c1C(=O)c1c(O)c3c(c(O)c1C2=O)CC(O)(C(C)=O)CC3OC1CC(NCc2ccc(CNC3CC(OC4CC(O)(C(C)=O)Cc5c(O)c6c(c(O)c54)C(=O)c4c(OC)cccc4C6=O)OC(C)C3O)cc2)C(O)C(C)O1 (centres undefined)	–	15.4 µM (active)
C[C@@H]1C[C@@H]2[C@H]([C@H]3C=C(COC(=O)c4ccccc4)[C@@H](O)[C@]4(O)[C@@H](O)C(OC(=O)c5ccccc5)=C[C@@]14C3=O)C2(C)C	-2.72% [at 19.8 µM]	–
COc1cc(=O)n2c(c1C(=O)N(C)Cc1nonc1C)CCN(C(=O)C1C(C)(C)C1(C)C)CC2	2.47%	–
CC(=O)O[C@H]1C2[C@@H](OC(=O)Cc3ccccc3)[C@@H](C)C[C@]2(OC(C)=O)C(=O)/C(C)=C/[C@@H]2[C@H](CC[C@@]13CO3)C2(C)C (some centres undefined)	-10.7%	–
